87 compounds from PubChem BioAssay AID1974 (The Scripps Research Institute Molecular Screening Center, 2009) can be followed below.

Each structure is given as a SMILES string. Where “and” joins values, the source holds several entries; their conditions need not be identical. Equal entries are not always repeated. In all, about 300,000 compounds went through this assay and about 3,200 (1.1%) were called active. Only a selection was taken, and actives are over-represented in it overall. A number with no mark means an inactive call.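 The calls were made as follows: active = inhibition above the campaign mean inhibition plus 3 SD (cut at about 35% in these data); inactive = the rest.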

Broadly, the inhibition is the change of the read-out against control, counted positive when it falls.

Glutathione S-transferase omega-1 (Homo sapiens), sequence (P78417 whole entry, looked up): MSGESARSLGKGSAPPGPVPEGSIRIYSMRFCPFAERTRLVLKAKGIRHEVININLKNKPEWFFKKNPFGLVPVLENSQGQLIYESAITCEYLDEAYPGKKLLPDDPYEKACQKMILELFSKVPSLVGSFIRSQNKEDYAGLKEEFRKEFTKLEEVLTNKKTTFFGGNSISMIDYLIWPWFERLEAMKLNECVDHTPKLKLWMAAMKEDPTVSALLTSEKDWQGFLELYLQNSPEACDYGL

The test addresses Glutathione S-transferase omega-1 (Homo sapiens) (UniProt P78417). In words: inhibitors of recombinant GSTO1, primary screen, counter-screen for RBBP9 inhibitor project, biochemical, fluorescence polarization (AID 1974).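 Also: 0% = GSTO1-1 with DMSO and 100% = wells lacking GSTO1-1 enzyme.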 To be noted: recombinant GSTO1, activity-based probe fluorescence polarization; at 5.96 µM; stronger effect = higher value.
As to `COCC(=O)Nc1c(I)c(C(=O)NCC(O)CO)c(I)c(C(=O)N(C)CC(O)CO)c1I` (configuration not stated), the inhibition is 3.24%.

On to `CC(C)(C)c1ccc(C(=O)NCc2ccco2)cc1`, for which the inhibition was -7.66%.

Take `COC(=O)CCCC1=CC2=CC(=O)C(C)(OC(=O)c3cccs3)C(=O)C2=CN1CC(C)C` (configuration not stated): the inhibition is 19.4%.

As for `CC1=C(N2CCN(c3ncccn3)CC2)CCC1=O`, the inhibition is -2.06%.

With `COC(=O)c1cccc(NC(=O)CN2CCC(NC(=O)c3cc(OC)c(OC)c(OC)c3)CC2)c1`, the inhibition is 48.5% (active).

With `CC(C)N(C(=O)c1ccc(-c2ccccc2F)cc1)C(C)C`, the inhibition is 0.63%.

Consider `COc1ccccc1C(=O)NCCC(=O)NN1C(=O)NC2(CCCCC2)C1=O`, for which the inhibition was 0.1%.

On to `COc1ccc(S(=O)(=O)/N=C2\C=C(NS(=O)(=O)c3ccccc3)C(=O)c3ccccc32)cc1`, for which the inhibition was 58.3% (active).

As to `C#CCOCCOCCOCCNc1nc(N2CCN(C(=O)Cn3cc(CCCCN)nn3)CC2)nc(N2CCN(C(=O)[C@H](CCCCN)n3cc(CCC(=O)O)nn3)CC2)n1`, the inhibition was 6.12%.

`OCc1ccc(-c2ccccc2)c(-c2ccccc2)c1`: the inhibition is 0.95%.

For the compound `Nc1c(-c2ccccc2)nnn1Cc1ccccc1`, the inhibition was 16.3%.

In the case of `Cc1ccc(S(=O)(=O)N2CCCCC2)cc1C(=O)N(C)CC(=O)Nc1cccc(F)c1`, the inhibition is 6.24%.

Take `O=C(N/N=C/c1c[nH]c2ccccc12)c1cc2ccccc2o1`: the inhibition was -5.04%.

As to `Cn1c(-c2ccc(C(F)(F)F)cc2)cc2onc(-c3ccccc3)c2c1=O`, the inhibition was 4.73%.

In the case of `CN(C)C(=O)N=NC(=O)N(C)C`, the inhibition is 1.15%.

As to `Cc1ccc(SCCSc2ncccn2)cc1`, the inhibition is -0.48%.

Take `COCC(C)OC(=O)c1c(N)n(CCCN2CCOCC2)c2nc3ccccc3nc12` (configuration not stated): the inhibition was 11.9%.

In the case of `CC1=CC(C)(C)Nc2ccc(OC(=O)C(Cc3ccccc3)N3C(=O)C4CCCCC4C3=O)cc21` (configuration not stated), the inhibition was 18.1%.

With `Cc1n[nH]c(=O)c2c(NC(=O)CSc3ccccc3F)oc(C)c12`, the inhibition is -2.53%.

On to `COc1ccccc1CC(=O)NCCc1c[nH]c2ccccc12`, for which the inhibition was 5.81%.

For `NC(=S)N/N=C/c1coc2cc(Cl)ccc2c1=O`, the inhibition was 0.72%.

`CCC(C)CCN1CCN=C1N(C)C` (configuration not stated): the inhibition is 0.8%.

For `COc1ccc(-c2csc(Nc3ccc(O)cc3)n2)cc1`, the inhibition is 44.8% (active).

Consider `O=C(Nc1nc(-c2ccco2)c(-c2ccco2)s1)c1ccco1`, for which the inhibition is 28.3%.

Turning to `O=C(c1[nH]ncc1-c1ccc(Cl)cc1)C1CO1` (configuration not stated), the inhibition is 69.7% (active).

For the compound `Oc1cc2c(cc1O)CN(C(=S)NCCc1ccc(Cl)cc1)CCC2`, the inhibition was -0.15%.

With `CC(=O)CC(CC(=O)NC1CCCCC1)c1ccccc1` (configuration not stated), the inhibition was 5.92%.

On to `CCCc1nc2ccccc2c(=O)n1/N=C/c1ccc(O)c(O)c1`, for which the inhibition was 45.8% (active).

With `Cc1cc(O)c(Sc2ccccc2)c(=O)o1`, the inhibition was 10.2%.

Turning to `O=C(NNc1ccccn1)c1ccc(Cl)nc1`, the inhibition is 12.7%.

For `COc1ccc(S(=O)(=O)N2CCOCC2)cc1NC(=O)CSc1ncnc2ccccc12`, the inhibition was 38.4% (active).

For `Cc1nn(Cc2ccccc2)c2c1C(c1ccccc1)C(C#N)=C(N)O2` (configuration not stated), the inhibition is 6.98%.

For `Cn1c(-c2ccco2)nc2cc3ccccc3cc21`, the inhibition is 1.91%.

In the case of `Cc1cc(NC(=O)C(C)N2C(=O)c3ccccc3S2(=O)=O)no1` (configuration not stated), the inhibition was 12.5%.

As for `O=C(OCC(=O)N1CCCC1=O)c1cc(S(=O)(=O)N2CCOCC2)ccc1Cl`, the inhibition is 82% (active).

Turning to `Clc1ccc(C2=CSC3=Nc4cccc5cccc(c45)N23)cc1`, the inhibition was 58.2% (active).

For the compound `CCC(C)c1ccccc1N1CC(C(=O)N2CCN(S(=O)(=O)c3ccc(F)cc3)CC2)CC1=O` (configuration not stated), the inhibition was 2.71%.

`O=[N+]([O-])c1ccc(O)c(/C=N/Nc2ccccc2[N+](=O)[O-])c1`: the inhibition is 0.98%.

As to `CN(CC1CCCO1)S(=O)(=O)c1ccc(C(=O)Nc2ccc(F)cc2)cc1` (configuration not stated), the inhibition was 2.1%.

With `Cc1nn(-c2ccccc2)c(C)c1NC(=O)COc1ccc(Cl)cc1Cl`, the inhibition was 8.17%.

Turning to `Cc1cccc(C(=O)NCCCN(C)CCCNC(=O)c2cccc(C)c2)c1`, the inhibition is -1.1%.

On to `O=[N+]([O-])C(=c1ccc2c(c1)N1C3=C(CCCC3)CC3CCCCC31N=2)[N+](=O)[O-]` (configuration not stated), for which the inhibition was 35.2% (active).

Consider `CCOC(=O)c1c(C)[nH]c(C(=O)OCC(=O)N2CCCC2=O)c1C`, for which the inhibition was -4.82%.

Take `CC(C)N(Cc1ccccc1)C(=O)COC(=O)c1ccccc1SCC(=O)N1CCCC1`: the inhibition is 8.57%.

Consider `CC(OC(=O)CCCOc1ccccc1)C(=O)Nc1ccc(Cl)cn1` (configuration not stated), for which the inhibition is -0.72%.

Consider `CCOc1ccc(NC(=O)CCC(=O)N/N=C/c2ccc([N+](=O)[O-])s2)cc1`, for which the inhibition is 5.9%.

Regarding `CC(C)c1ccc(S(=O)(=O)N2CCN(C(=O)CN3C(=O)NC(C)(c4ccccc4)C3=O)CC2)cc1` (configuration not stated), the inhibition is 4.89%.

`O=C(CNC(=O)c1cccnc1)N/N=C/c1cccnc1`: the inhibition was -0.23%.

Regarding `Cc1ccsc1C(=O)N/N=C/c1ccc([N+](=O)[O-])cc1`, the inhibition was 0.47%.

With `OCC[C@H]1C[C@H](O)[C@@H](O)[C@]2(Cc3ccccc3CO2)O1`, the inhibition is 2.49%.

With `O=C(c1cc(C(=O)N2CCN(c3ccc(F)cc3)CC2)cc([N+](=O)[O-])c1)N1CCN(c2ccc(F)cc2)CC1`, the inhibition was 2.3%.

Regarding `COc1ccc2cc(S(=O)(=O)Nc3ccccn3)ccc2c1`, the inhibition is 2.15%.

For `CCCNC(=O)c1c(N)n(-c2ccc(S(N)(=O)=O)cc2)c2nc3ccccc3nc12`, the inhibition is -3.18%.

With `NC(=O)NC(=O)C(OC(=O)CCNS(=O)(=O)c1ccccc1)c1ccccc1` (configuration not stated), the inhibition was -0.72%.

As to `Cc1ccc(CSCC(=O)N(C)CC(=O)Nc2ccc(C)cc2)cc1`, the inhibition is -11.5%.

In the case of `Cc1noc(C)c1C(=O)N1CCOCC1`, the inhibition was -8.26%.

As for `COc1ccc(COC(=O)NC(C(=O)O)c2ccccc2)cc1` (configuration not stated), the inhibition was 8.98%.

Regarding `O=C(Nc1cc(-c2ccccc2)nn1-c1ccccc1F)c1ccc([N+](=O)[O-])cc1`, the inhibition was -3.44%.

Regarding `COc1ccc(NC(=O)CSc2ncnc3[nH]ncc23)cc1`, the inhibition was 36.4% (active).

On to `Cc1ccc(NC(=O)CSc2cccc3cccnc23)c(C)c1`, for which the inhibition is 14.1%.

Take `[O-][n+]1ccc(OCc2ccccc2)cc1`: the inhibition was 10.9%.

On to `O=S(=O)(ON(c1ccccc1)S(=O)(=O)c1ccccc1)c1ccccc1`, for which the inhibition is -0.47%.

For the compound `CC(C)(C)c1ccc(NC(=O)NCc2ccco2)cc1`, the inhibition was 3.61%.

With `O=c1[nH]c(/C=C/c2cccc(Br)c2)nc2ccccc12`, the inhibition is -7.5%.

Turning to `COc1ccc(C(=O)OCC(=O)c2ccc(Cl)s2)c(OC)c1OC`, the inhibition was 2.69%.

Regarding `O=c1cc(O)nc(SCc2ccccc2Cl)[nH]1`, the inhibition is -11.3%.

With `Cc1cc2nc3c(=O)n(Cc4ccccc4)c(=O)[nH]c3nc2cc1N`, the inhibition was 44.9% (active).

For `O=C(O)Cc1csc(-c2cccc(Oc3ccccc3)c2)n1`, the inhibition was 2.72% and 8.12%.

Turning to `CCN(C(=O)CSc1ncnc2c1cnn2-c1ccccc1)C1CCS(=O)(=O)C1` (configuration not stated), the inhibition is -42.3%.

In the case of `CN(C(=O)COC(=O)c1cc(-c2ccco2)nc2ccccc12)C1CCS(=O)(=O)C1` (configuration not stated), the inhibition was 66.1% (active).

Regarding `O=C(CSc1nc(=O)n2ccccc2n1)Nc1ccc2c(c1)OCCO2`, the inhibition was 3.74%.

`Cc1ccc(N(Cc2cc(=O)[nH]c3ccccc23)C(=O)CCl)cc1`: the inhibition is 80% (active).

Take `CC1CCC(CN2CCN=C2N(C)C)CC1` (configuration not stated): the inhibition is 1.09%.

Take `CC(OC(=O)CNC(=O)c1cccc(F)c1)C(=O)NC1CCCCC1C` (configuration not stated): the inhibition is 3.44%.

Regarding `c1coc(-c2nc3nc4ccccc4n3nc2-c2ccco2)c1`, the inhibition is 47.1% (active).

`O=C(OCC1OC(Oc2ccc(O)cc2)C(O)C(O)C1O)c1ccccc1` (configuration not stated): the inhibition is -6.08%.

`CCOc1ccc(NC(=O)CSc2nc3c(c(=O)n2-c2ccccc2OC)SCC3)cc1`: the inhibition is 9.5%.

`COc1ccc(CCNc2cc(N3CCN(C(=O)c4ccccc4OC)CC3)ccc2[N+](=O)[O-])cc1OC`: the inhibition is 0.42%.

Regarding `O=C1Nc2c(Br)cc(Br)cc2C1(O)N1CCOCC1` (configuration not stated), the inhibition is 71.2% (active).

With `Cc1ccc(/C=C2/SC(=S)N(CCC(=O)NCCCN3CCOCC3)C2=O)cc1`, the inhibition is 36.4% (active).

On to `CCOC(=O)c1ccc(NC(=O)c2c(N)n(C)c(=O)[nH]c2=O)cc1`, for which the inhibition was -7.15%.

Take `O=C(Nc1ccc2nc3n(c(=O)c2c1)CCCC3)c1ccc(Cl)nc1`: the inhibition was -3.93%.

For `N#CC1(NC(=O)COC(=O)CSc2ccc(F)cc2)CCCCC1`, the inhibition was 6.75%.

With `CC1(OC(=O)C2CCCC2)C(=O)C=C2C=C(c3ccc(C#N)cc3)OC=C2C1=O` (configuration not stated), the inhibition is 24.5%.

As for `CCOC(=O)N1CCC(NC(=O)COc2cc(=O)n(C)c3ccccc23)CC1`, the inhibition is -3.88%.

For the compound `CN(C)CCc1c[nH]c2ccc(Cn3cncn3)cc12`, the inhibition is 4.56%.

For the compound `O=C(CCl)Nc1cccc(CP(=O)(c2ccccc2)c2ccccc2)c1`, the inhibition was 87.8% (active).
